Measurements as given in PubChem BioAssay AID1347069 (National Center for Advancing Translational Sciences (NCATS), 2019).
Fewer than 10 of roughly 44,000 compounds were called active. The call rests on the fitted dose curve; in most records, active means well fitted inhibition curve with a large enough effect; inconclusive means small, poorly fitted or top-dose-only effect; inactive means flat fitted curve, though single readings scatter. These entries were drawn from the full list.

target: Tumor susceptibility gene 101 protein (Homo sapiens) (UniProt Q99816); assay: qHTS Validation Assay for Inhibitors of HIV-1 Budding by Blocking the Interaction of PTAP/TSG101: Sytravon Library Screen; conditions: Fluorescence polarization, FITC-PTAP peptide/Tsg101, 20 min; series mostly up to 115 µM; activity change, negative = inhibition: at the top concentration; further: 0% is about no effect
From the text: Stages of the HIV-1 replication cycle, specifically virus assembly and release, provide underexploited targets for the development of novel antiviral inhibitors. The late stages of HIV-1 replication are mediated by the Gag precursor protein, Pr55Gag. Expression of Pr55Gag is both necessary and sufficient for the production of virus-like particles from Gag-expressing cells. The Gag protein hijacks key host proteins involved in endocytic machinery of the host cell to promote endosomal processing and viral budding. The budding process requires a direct interaction between a […] (PTAP) motif in the p6 domain of Gag and the cellular endosomal sorting protein known as Tsg101. In this way, the Gag PTAP motif promotes the host cells to recruit viral particles to the plasma membrane where the new viral particles are released, effectively turning the host cells into viral factories. A fluorescence polarization assay has been developed to quantitatively measure the PTAP-Tsg101 interaction which can be used to screen for inhibitors of this interaction. This assay was run against the NCGC Sytravon Library collection. NIH Molecular Libraries Probe Production Network [MLPCN] NIH Chemical Genomics Center [NCGC] Grant: R03 MH087464-01A1 PI Name: Dr. Eric Freed, NCI
Two uL of the Tsg101 binding domain in buffer (10 mM HEPES pH 7.5; 0.15 M NaCl, 0.01% Tween 20; 3 mM EDTA;0.1 mM TCEP) was dispensed into Greiner black MB 1536-well plates (final concentration 10 uM). Then, 23 nL of compounds or DMSO were delivered to each well using a pin tool. Finally, 2 uL of a FITC-labeled peptide containing the PTAP motif (1) in the same buffer was dispensed (50 nM final concentration) and the binding was allowed to proceed for 20 min. at r.t. Fluorescent polarization was determined using FITC excitation and polarized emission filters on a Perkin Elmer Envision. Assay cut-off (positive/negative criteria): Actives defined by CRC class, <25 µM; Efficacy <60% inhibition. The total fluorescent intensity from S and P channels will be used to flag fluorescent compounds.

Tumor susceptibility gene 101 protein (Homo sapiens), sequence (Q99816 whole entry, looked up): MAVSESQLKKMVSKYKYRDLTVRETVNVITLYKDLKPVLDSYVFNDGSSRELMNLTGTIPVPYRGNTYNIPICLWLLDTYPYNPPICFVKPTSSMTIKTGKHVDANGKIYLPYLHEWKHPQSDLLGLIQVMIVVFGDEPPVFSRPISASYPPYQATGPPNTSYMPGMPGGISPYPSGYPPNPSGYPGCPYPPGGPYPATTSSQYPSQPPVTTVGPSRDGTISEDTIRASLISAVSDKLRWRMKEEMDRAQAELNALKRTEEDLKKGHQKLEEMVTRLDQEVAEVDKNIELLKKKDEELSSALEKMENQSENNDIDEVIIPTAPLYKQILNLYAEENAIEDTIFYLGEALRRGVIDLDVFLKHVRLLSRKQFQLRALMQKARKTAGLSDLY

SMILES	activity change, negative = inhibition
CCOC(=O)c1ccc(NC(=O)C2CCN(S(=O)(=O)c3ccc4c(c3)CCCC(=O)N4)CC2)cc1	-0.0606% (inactive)
CC(C)Cn1c(=O)c2ccccc2n2c(-c3cccc(Cl)c3)nnc12	2.06% (inactive)
COc1ccc(S(=O)(=O)c2c(Nc3cccc(Cl)c3)sc(C(=O)c3ccccc3)c2N)cc1	1.26% (inactive)
O=C(CCS(=O)(=O)c1cc(Br)cc2c1N(C(=O)C1CC1)CC2)Nc1ccc(C(F)(F)F)cc1	0.0494% (inactive)
COc1ccc(-n2ccnc(NCCc3ccc(Cl)cc3)c2=O)cc1OC	-3.87% (inactive)
COc1ccccc1CNc1nccn(-c2ccc(F)cc2)c1=O	1.54% (inactive)
COc1ccc(-c2nc3ccc(C(=O)NCc4ccc(C)cc4)cc3nc2-c2ccc(OC)cc2)cc1	-6.79% (inactive)
CNC(=O)c1ccc(-c2nc(CN3CCc4ccccc43)c(C)o2)cc1	-3.21% (inactive)
CC(=O)c1ccc(NC(=O)CSc2c(C(C)C)cnc3c2c(=O)n(C)c(=O)n3C)cc1	-0.533% (inactive)
Cc1ccccc1-c1nc2cc(NC(=O)c3cccc(OCCC(C)C)c3)ccc2o1	5.77% (inactive)
O=C(COc1ccc(Cl)cc1)N(Cc1ccco1)Cc1ccco1	1.1% (inactive)
COc1ccc(-c2cn3c(C)c(C(=O)Nc4cc(C)cc(C)c4)sc3n2)cc1	2.11% (inactive)
CCC(C(=O)Nc1cccc(Cl)c1C)n1nc(-c2ccc(C)cc2)ccc1=O (configuration not stated)	-0.32% (inactive)
CCn1c(C)c(C)c2cc(C(=O)NCCc3cc(OC)ccc3OC)ccc21	0.404% (inactive)
COc1cccc2c1cc1c(=O)n(CC(=O)N3CCN(c4ccccc4)CC3)nc(C)n12	0.0884% (inactive)
Cc1ccc2oc(=O)c3cnn(CC(=O)N4CCN(c5cccc(Cl)c5)CC4)c3c2c1	0.242% (inactive)
COc1ccc(NC(=O)CN2CCCN(Cc3ccccc3)S2(=O)=O)cc1	4.58% (inactive)
Cc1cc(OC(C)C(=O)Nc2sc3c(c2C(N)=O)CCCC3)ccc1Cl (configuration not stated)	-0.431% (inactive)
CCOc1ccc(NC(=O)c2cc(S(=O)(=O)N3CCCC3)c[nH]2)cc1	-8.6% (inactive)
COc1ccc(-c2cc(-c3ccccc3)nc3c2COc2ccc(Cl)cc2-3)cc1	-2.13% (inactive)
Cc1cccc(NC(=O)N2CCN(C)c3ncccc32)c1C	-11.3% (inactive)
COc1cccc(N2CCN(C(=O)CCCCCn3c(=O)[nH]c4ccccc4c3=O)CC2)c1	-2.04% (inactive)
CCOc1ccc(C2C(=O)N(C3CCCCC3)CC(=O)N2CCC2=CCCCC2)cc1OC (configuration not stated)	-8.4% (inactive)
Cc1nn(-c2ccc(N3CCCCC3)nn2)c(C)c1CCC(=O)NCc1ccccc1F	1.09% (inactive)

SMILES	activity change, negative = inhibition
COc1ccc(OCc2ccc(-c3nc(C#N)c(N4CCN(c5ccccc5)CC4)o3)o2)cc1	-0.55% (inactive)
Cc1oc2ccc(O)c(CN3CCCCC3)c2c1C(=O)Nc1cccc(C(F)(F)F)c1	-2.89% (inactive)
COc1ccc(NC(=O)Cn2cc(C(=O)c3ccncc3)c(=O)c3cc(C)ccc32)cc1Cl	-2.08% (inactive)
CCc1ccc(CNC(=O)c2ccc(CS(=O)c3ccc(Br)cc3)o2)cc1 (configuration not stated)	-1.78% (inactive)
CCSc1ncc(Cl)c(C(=O)Nc2c(C(=O)c3ccccc3)oc3ccccc23)n1	0.154% (inactive)
CC(=O)N1c2ccc(S(=O)(=O)N3CCCCCC3)cc2CC1C(=O)NCc1ccccc1C (configuration not stated)	1.47% (inactive)
Cn1c(=O)c2c(-c3ccccc3Br)n(Cc3ccccc3)cc2n(C)c1=O	-2.21% (inactive)
Cc1ccc(NC(=O)c2ccc3[nH]c(C)cc(=O)c3c2)c(C)c1	-2.8% (inactive)
CC(C)(C)c1ccc(C(=O)Nc2ccc3c(c2)CCCN3C(=O)c2cccs2)cc1	-7.67% (inactive)
COc1ccc(NC(=O)Nc2cccc(-c3noc(C)n3)c2)cc1	-0.369% (inactive)
Cc1cccc(NC(=O)c2cc3c(C)nn(-c4ccccc4)c3s2)c1	-2.19% (inactive)
CCCCCn1c(CCCNC(=O)c2ccccc2OC)nc2ccccc21	-6.58% (inactive)
Cc1csc2nc(COC(=O)c3ccccc3NC(=O)c3ccccc3Cl)cc(=O)n12	-4.86% (inactive)
CC(C)(C)c1ccc(C(=O)N2CCC(c3nc(-c4ccc(S(=O)(=O)N5CCCC5)cc4)no3)CC2)cc1	-4.06% (inactive)
Cc1ccc(NC(=O)CN2C(=O)CC(C)Sc3ccccc32)c(C)c1 (configuration not stated)	3.04% (inactive)
O=C(OCc1cc(=O)n2nc(C3CC3)sc2n1)c1ccccc1Cl	0.428% (inactive)
Cc1cc(C)c2sc(NC(=O)c3ccc(S(=O)(=O)N4CCCC4)cc3)nc2c1	4.94% (inactive)
CSc1ccc(C2c3c(oc4ccccc4c3=O)C(=O)N2CCCN2CCOCC2)cc1 (configuration not stated)	-5.71% (inactive)
O=C(Nc1ccc2nc(SCC(=O)N3CCCc4ccccc43)sc2c1)c1ccc(F)cc1	7.03% (inactive)
Cc1ccc(-n2nc(C)c3c(C)cc(=O)n(CC(=O)Nc4ccc(C(C)C)cc4)c32)cc1	-0.986% (inactive)
O=C(Nc1cc(Cl)cc(Cl)c1)c1ccc2c(c1)N(Cc1cccc(Cl)c1)C(=O)c1ccccc1S2=O (configuration not stated)	0.631% (inactive)
Cc1ccc2c(c1)c1c(c(=O)n(-c3ccccc3)c(=O)n1CC(=O)c1ccc(Cl)cc1)n2C	0.738% (inactive)
Cc1cccc(N(C)C(=O)CS(=O)(=O)c2cccc3nsnc23)c1	-1.31% (inactive)
